# Compound activity from PubChem.
# VDR inhibitor: Inhibitors of the vitamin D receptor (VDR): qHTS; Potency, µM, for inactives: max response, negative = inhibition, most hits filed as inhibitors; AID 504847, 2011; Vitamin D3 receptor (Homo sapiens), P11473; actives 0.93% (n = 400,000); VDR-SRC2-3 peptide fluorescence polarization, 2 h
# Target sequence (P11473 whole entry, looked up): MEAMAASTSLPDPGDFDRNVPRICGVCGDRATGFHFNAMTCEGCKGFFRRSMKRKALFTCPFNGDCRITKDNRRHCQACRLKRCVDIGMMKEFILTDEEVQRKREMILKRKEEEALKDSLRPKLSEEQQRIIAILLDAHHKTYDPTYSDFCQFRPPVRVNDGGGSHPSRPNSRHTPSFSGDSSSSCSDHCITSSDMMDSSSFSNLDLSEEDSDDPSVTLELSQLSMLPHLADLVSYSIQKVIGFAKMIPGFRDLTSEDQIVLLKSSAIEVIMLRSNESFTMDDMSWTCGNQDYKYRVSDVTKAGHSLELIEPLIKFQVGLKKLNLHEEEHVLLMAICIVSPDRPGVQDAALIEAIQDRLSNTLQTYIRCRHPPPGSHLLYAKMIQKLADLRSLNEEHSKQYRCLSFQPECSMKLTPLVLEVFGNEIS
#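 The screen uses fluorescence polarization to detect compounds that interfere with recruitment of the SRC2-3 coactivator peptide to VDR; plates are read after 2 h at room temperature.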
# Sfp PPTase inh: qHTS Assay for Inhibitors of Bacillus subtilis Sfp phosphopantetheinyl transferase (PPTase). Biochemical Sfp PPTase activity, qHTS. actives 3.5% (n = 310,000). Potency, µM, without a hit: largest response in the series, negative = inhibition, hits mostly inhibitors;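 note: the enzyme is Sfp with the accession as filed and its product quenches rhodamine fluorescence; 0% = enzyme reaction without inhibitor and -100% = no enzyme wells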
#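 Compounds were incubated with enzyme (final 15 nM) for 15 min at room temperature before substrate addition started the reaction. Fluorescence at 525 nm excitation, 598 nm emission was recorded immediately and after 30 minutes.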
# rTrxR1 inhibitor: qHTS Assay for Inhibitors of Mammalian Selenoprotein Thioredoxin Reductase 1 (TrxR1): qHTS; Thioredoxin reductase 1, cytoplasmic (Rattus norvegicus), O89049; recombinant rTrxR1, NADPH fluorescence consumption, selenite substrate; Potency, µM (highest dose often 114 µM), for the others: at the top dose activity change, negative = inhibition, actives largely listed as inhibitors; actives 1% (n = 390,000); AID 588453, 2011; note: nearly all actives have a fitted effect of over 65% in size
#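 Rat TrxR1 (90 nM in the dispensed reagent) was pre-reduced with 400 uM NADPH for 5 min at room temperature, then incubated with compound for 15 min. After 400 uM selenite was added, NADPH fluorescence (Ex 340/Em 450 nm) was followed for 8 min.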
# TrxR1 substrate: qHTS Assay for Substrates of Mammalian Selenoprotein Thioredoxin Reductase 1 (TrxR1): qHTS; purified TrxR1 substrate turnover, NADPH consumption readout; Thioredoxin reductase 1, cytoplasmic (Rattus norvegicus), O89049; actives 0.01% (n = 390,000); Potency, µM (doses to about 114 µM), for inactives: top-dose activity change, negative = substrate turnover; note: nearly all actives have a fitted effect of over 50% in size
#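 Rat TrxR1, dispensed at 90 nM, was prereduced with 400 uM NADPH (final) for 5 min at ~22 deg C, then incubated with compound 15 min before 400 uM selenite. A first-read NADPH fluorescence drop versus no-compound background flagged substrates.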
# IDH1 R132H inh: qHTS for Inhibitors of mutant isocitrate dehydrogenase 1 (IDH1): qHTS; Isocitrate dehydrogenase [NADP] cytoplasmic (Homo sapiens), O75874; IDH1-R132H enzyme, NADPH consumption, diaphorase/resazurin fluorescence; Potency, µM (highest dose often 76.6 µM), without a hit: at the top dose activity change, negative = inhibition, usual class: inhibitors; actives 0.093% (n = 390,000); AID 602179, 2012; note: nearly all actives have a fitted effect of over 65% in size
#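 IDH1-R132H (0.5 ug/mL dispensed) in pH 7.5 Tris buffer was preincubated 30 min with compound, then given a substrate mix of 0.016 mM NADPH and 2 mM alpha-KG for 80 min at room temperature; remaining NADPH was read by diaphorase/resazurin fluorescence.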
# PLK1 PBD block: qHTS for Inhibitors of PLK1-PDB (polo-like kinase 1 - polo-box domain): Primary Screen. Plk1 PBD binding of FITC phosphopeptide, fluorescence polarization. AID 720504, 2013. Potency, µM, for the others: max response, negative = inhibition, most hits filed as inhibitors. actives 2.8% (n = 360,000); note: series mostly up to about 57 µM; nearly all actives have a fitted effect of over 65% in size
# * hit, by the source's call; ? = inconclusive; · = no result given; [ ] = remark or other dose. This is a sample that favours compounds with a hit; in the whole collection about 5.2% have one here. Calls come from the whole dose curve; as a rule, active = well fitted curve in the direction sought with a large enough effect; inconclusive = small, poorly fitted or top-dose-only effect, or another doubt; inactive = no such curve, though single readings can be large; an effect the other way counts as inactive or inconclusive. Unless noted, % is set by controls: 0 for no effect and ±100 for the full control effect; potency is the fitted concentration of half-maximal effect.
SMILES,VDR inhibitor,Sfp PPTase inh,rTrxR1 inhibitor,TrxR1 substrate,IDH1 R132H inh,PLK1 PBD block
N#C/C(=C\c1cccc(Br)c1)C(=O)N1CCCCC1,50µM*,-1%,14µM*,5%,-8%,?
CCN(CC)C(=O)C1=C(C)N(Cc2ccc(OC)cc2)C(=O)C(CC(=O)NCCN2CCOCC2)C1 (stereo not drawn),·,·,·,·,17%,-11%
C[C@@H]1COC(=O)O1,17%,17%,·,·,·,·
COc1ccc(-c2n(CC(=O)OC3CC(C)CCC3C(C)C)c3ccccc3[n+]2C)cc1 (stereo not drawn),-17%,6%,29%[57.1 µM],11%[57.1 µM],3%,-5%
O=C(Nc1ccccc1)C(Cl)C(=O)c1ccccc1 (stereo not drawn),?,14µM*,-9%,-2%,-9%,1.5µM*
Cc1ccc(C)c(-n2sc3ccc(F)cc3c2=O)c1,20µM*,·,69%[57.1 µM],0%[57.1 µM],-31%,2.1µM*
NC(=O)c1cccnc1Oc1cccc(Cl)c1,?,-7%,15%,4%,2%,27µM*
COc1ccccc1NC(CC(=O)c1ccccc1)C(=O)OCC(=O)c1ccc(C)cc1 (stereo not drawn),3%,0%,-18%,-6%,1%,-9%
Cc1cc2c(n1-c1ccc(C(=O)NCCc3ccc(Cl)cc3)cc1)CCCC2,0%,·,-13%,6%,13%,·
O=C(c1ccc(Cl)cc1)c1cnc(Nc2ccccc2Cl)s1,2%,-20%,9%[57.1 µM],2%[57.1 µM],5%,-4%
Cc1c(C)c2c(OCC(=O)NCc3ccccn3)cc3c(c2oc1=O)CCC(C)(C)O3,-11%,-6%,89µM*,422%,2%,-2%
COc1ccc(Cl)cc1NC(=O)c1cc(S(=O)(=O)N2CCc3ccccc32)cn1C,6%,·,16%,-7%,-10%,·
O=C(CN1C(=O)c2ccccc2S1(=O)=O)Nc1ncc([N+](=O)[O-])s1,-17%,·,?,-18%,1%,19µM*
CN(C)S(=O)(=O)c1ccc(C(=O)Nc2ccccc2SCCC#N)cc1,-5%,14µM*,-33%,-2%,-1%,-27%
Cc1ccc(NC2=C/C(=N\S(=O)(=O)c3cccs3)c3ccccc3C2=O)c(C)c1,-14%,-7%,-17%,-9%,10%,-21%
O=C(Nc1ccccc1O)c1ccc([N+](=O)[O-])cc1,-8%,20%,16%,2%,11%,-2%
CN(C)S(=O)(=O)c1cccc(NC(=O)COC(=O)/C=C/c2ccco2)c1,?,-19%,25µM*,-2%,1%,30µM*
COc1cccc(CS(=O)(=O)c2nnnn2-c2ccccc2)c1,?,8%,·,·,·,·
Cc1ccc(CN2CCNC2=O)cc1,-3%,14%,21%,9%,15%,-7%
CCc1c(C)nc(SCC(=O)N2CCCCC2CC)[nH]c1=O (stereo not drawn),?,3%,20%,4%,-4%,24µM*
O=C1Nc2ccc(Br)cc2/C1=C/C1CC=CCC1 (stereo not drawn),71µM*,9%,-5%,-4%,1%,-18%
CCCn1c(N/N=C(C)\C=C\c2ccccc2)nc2c1c(=O)[nH]c(=O)n2C,·,40µM*,·,·,·,·
COc1ccc(N2CCN(C(=O)CCNS(=O)(=O)c3ccccc3)CC2)cc1,?,21%,16%[57.1 µM],0%[57.1 µM],-10%,9.5µM*
CN(Cc1ccccc1)C1CCN(Cc2ccccc2[N+](=O)[O-])CC1,2%,79µM*,6%,-2%,0%,-7%
COc1ccc(C(=O)N/C(=C/c2ccco2)C(=O)N2CCCCCC2)cc1,-1%,89µM*,?,-8%,-4%,-15%
SMILES,VDR inhibitor,Sfp PPTase inh,rTrxR1 inhibitor,TrxR1 substrate,IDH1 R132H inh,PLK1 PBD block
Cc1ccc2c(c1)c(N=Nc1ccc([N+](=O)[O-])cc1)c(O)n2C,5%,18%,11%[57.1 µM],-20%[57.1 µM],9%,1%
CC1CC=CC2C1C(=O)N(Cc1ccccc1)C2c1ccc(F)c(Br)c1 (stereo not drawn),?,-16%,-13%,-3%,·,·
FC(F)(F)c1cccc(NC(=S)NNC(=S)NCc2ccccc2)c1,?,45µM*,0%,-6%,6%,?
CCCC[C@@H]1C=C(C(=O)O)[C@H](c2ccc(C)cc2)N1S(=O)(=O)c1ccc(C)cc1,-15%,·,8%,1%,-1%[38.3 µM],-14%
COc1ccc(CNc2ncncc2-c2ccoc2)c(OC)c1,50µM*,2%,·,·,·,·
O=C(c1ccc([N+](=O)[O-])o1)N1CCc2ccccc21,2%,10%,-21%[57.1 µM],-7%[57.1 µM],7%,1%
O=C(CSCc1ccc(F)cc1)N1CCc2c([nH]c3ccccc23)C1c1ccccc1 (stereo not drawn),4%,·,23%[57.1 µM],3%[57.1 µM],-13%,·
C=CCn1c(C)csc1=Nc1ccccc1C,-6%,17%,3%[57.1 µM],-7%,17%,30µM*
CCc1ccc(NC(=O)C(C)Sc2nc(-c3ccco3)c(C#N)c(=O)[nH]2)cc1 (stereo not drawn),?,-11%,18µM*,5%,-2%,24µM*
c1cncc(-c2noc(-c3ccco3)n2)c1,6%,-5%,-4%,2%,9%,0%
Cc1cccc(Nc2ncnc3c2cnn3Cc2ccccc2)c1,-12%,-11%,26%,-1%,-6%,24µM*
Cc1cc(Br)ccc1OCCCCN1CCCCC1,-16%,45µM*,3%[57.1 µM],7%,2%,-2%
O=C(c1ccco1)N1CCN(C(c2ccccc2)c2nnnn2Cc2cccs2)CC1 (stereo not drawn),-10%,79µM*,-21%,-4%,7%,-7%
CCc1nn2c(=O)cc(COC(=O)c3ccccc3NC(=O)C3CCCCC3)nc2s1,8%,·,2%[57.1 µM],-7%[57.1 µM],-14%,·
Cc1ccc(-c2nn(CCC(=O)O)cc2/C=C\C(=O)c2ccc(Br)cc2)cc1,35µM*,-3%,-17%,-9%,19%,38µM*
CN1CCCN(C2C3CC4CC(C3)CC2C4)CC1 (stereo not drawn),-4%,79µM*,-29%[57.1 µM],12%[57.1 µM],3%,2%
